Experimental data: PubChem BioAssay AID1159580 (chemical genetic matrix, 2015)
The whole screen tested about 5,500 compounds, of which about 2,000 (36%) were called active. Inconclusive results (about 18%) are left out. No stated cut-off is given here; in the data, active means normalized growth mostly below about 0.91 (no sharp cut-off); inconclusive means no clear call, values can overlap the other calls; inactive means mostly above about 0.92. The list shows a part of the results.

Test: chemical genetic growth profiling, strain panel (AID 1159580);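 further: tested at 20 µM; growth read once vehicle control cultures reached saturation at 30 °C; 1 = growth at the plate median or of vehicle wells; lower values mean less growth of the strain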
Settings: growth OD

Measured: normalized growth

Cc1cccc(Nc2ccccc2C(=O)O)c1C
inactive: S. cerevisiae deletion strains, locus YJR075W, strain HOC1, hits give low values 0.937 | S. cerevisiae deletion strains, locus YKL068W, hits give low values 0.985 | S. cerevisiae deletion strains, locus YKL085W, strain MDH1 (second series), hits give low values 0.972 | S. cerevisiae deletion strains, locus YKL085W, strain MDH1, hits give low values 0.972 | S. cerevisiae deletion strains, locus YKL160W, strain elf1, hits give low values 0.921 | S. cerevisiae deletion strains, locus YLL001W, strain dnm1, hits give low values 0.914 | S. cerevisiae deletion strains, locus YLL026W, hits give low values 0.952 | S. cerevisiae deletion strains, locus YLR027C, strain aat2, hits give low values 0.936 | S. cerevisiae deletion strains, locus YLR058C, strain SHM2, hits give low values 0.906 | S. cerevisiae deletion strains, locus YLR113W, strain HOG1, hits give low values 0.903 | S. cerevisiae deletion strains, locus YLR221C, strain rsa3, hits give low values 0.925 | S. cerevisiae deletion strains, locus YLR258W, strain gsy2, hits give low values 0.924 | S. cerevisiae deletion strains, locus YLR262C, strain YPT6, hits give low values 0.683 | S. cerevisiae deletion strains, locus YLR320W, strain mms22, hits give low values 0.894 | S. cerevisiae deletion strains, locus YLR357W, strain rsc2, hits give low values 0.979 | S. cerevisiae deletion strains, locus YLR370C, strain arc18, hits give low values 0.913 | S. cerevisiae deletion strains, locus YML120C, strain ndi1, hits give low values 0.922 | S. cerevisiae deletion strains, locus YMR058W, strain fet3, hits give low values 0.918 | S. cerevisiae deletion strains, locus YMR125W, strain sto1, hits give low values 0.955 | S. cerevisiae deletion strains, locus YMR205C, strain PFK2, hits give low values 0.919 | S. cerevisiae deletion strains, locus YMR263W, strain SAP30, hits give low values 0.891 | S. cerevisiae deletion strains, locus YMR307W, strain GAS1, hits give low values 0.672 | S. cerevisiae deletion strains, locus YNL067W, strain RPL9B, hits give low values 0.926 | S. cerevisiae deletion strains, locus YNL128W, strain TEP1, hits give low values 0.988 | S. cerevisiae deletion strains, locus YNL153C, strain GIM3, hits give low values 0.933 | S. cerevisiae deletion strains, locus YNL209W, strain ssb2, hits give low values 0.939 | S. cerevisiae deletion strains, locus YNL233W, strain BNI4, hits give low values 0.927 | S. cerevisiae deletion strains, locus YNL248C, strain rpa49, hits give low values 0.971 | S. cerevisiae deletion strains, locus YNL250W, strain rad50, hits give low values 0.988 | S. cerevisiae deletion strains, locus YNL271C, strain bni1, hits give low values 0.941 | S. cerevisiae deletion strains, locus YOL006C, strain TOP1, hits give low values 0.884 | S. cerevisiae deletion strains, locus YOL012C, strain htz1 1.12 | S. cerevisiae deletion strains, locus YOR001W, strain rrp6, hits give low values 0.938 | S. cerevisiae deletion strains, locus YOR061W, strain CKA2, hits give low values 0.894 | S. cerevisiae deletion strains, locus YOR070C, strain gyp1, hits give low values 0.928 | S. cerevisiae deletion strains, locus YOR080W, strain dia2, hits give low values 0.941 | S. cerevisiae deletion strains, locus YOR083W, strain WHI5, hits give low values 0.921 | S. cerevisiae deletion strains, locus YOR106W, strain vam3, hits give low values 0.94 | S. cerevisiae deletion strains, locus YOR136W, strain idh2, hits give low values 0.958 | S. cerevisiae deletion strains, locus YOR231W, strain MKK1, hits give low values 0.919 | S. cerevisiae deletion strains, locus YOR270C, strain vph1, hits give low values 0.868 | S. cerevisiae deletion strains, locus YOR290C, strain snf2, hits give low values 0.919 | S. cerevisiae deletion strains, locus YPL055C, strain LGE1, hits give low values 0.881 | S. cerevisiae deletion strains, locus YPL078C, strain atp4, hits give low values 0.893 | S. cerevisiae deletion strains, locus YPL106C, strain sse1, hits give low values 1.05 | S. cerevisiae deletion strains, locus YPL256C, strain CLN2, hits give low values 0.874 | S. cerevisiae deletion strains, locus YPR141C, strain kar3, hits give low values 0.981 | S. cerevisiae deletion strains, strain wtn01, hits give low values 0.911 | S. cerevisiae strains, strain wild type, hits give low values 0.937
active: S. cerevisiae deletion strains, locus YKL009W, strain mrt4, hits give low values 0.874 | S. cerevisiae deletion strains, locus YKL190W, strain CNB1, hits give low values 0.908 | S. cerevisiae deletion strains, locus YKR001C, strain vps1, hits give low values 0.676 | S. cerevisiae deletion strains, locus YKR026C, strain gcn3, hits give low values 0.877 | S. cerevisiae deletion strains, locus YKR091W, strain srl3, hits give low values 0.909 | S. cerevisiae deletion strains, locus YLL041C, strain sdh2, hits give low values 0.901 | S. cerevisiae deletion strains, locus YLR039C, strain RIC1, hits give low values 0.597 | S. cerevisiae deletion strains, locus YLR102C, strain apc9, hits give low values 0.876 | S. cerevisiae deletion strains, locus YLR262C, strain YPT6 (second series), hits give low values 0.749 | S. cerevisiae deletion strains, locus YLR268W, strain sec22, hits give low values 0.869 | S. cerevisiae deletion strains, locus YLR330W, strain CHS5, hits give low values 0.87 | S. cerevisiae deletion strains, locus YLR342W, strain FKS1 (second series), hits give low values 0.756 | S. cerevisiae deletion strains, locus YLR342W, strain FKS1, hits give low values 0.897 | S. cerevisiae deletion strains, locus YLR371W, strain rom2, hits give low values 0.858 | S. cerevisiae deletion strains, locus YLR384C, strain iki3, hits give low values 0.894 | S. cerevisiae deletion strains, locus YLR418C, strain cdc73, hits give low values 0.775 | S. cerevisiae deletion strains, locus YML016C, strain PPZ1, hits give low values 0.886 | S. cerevisiae deletion strains, locus YML032C, strain rad52, hits give low values 0.891 | S. cerevisiae deletion strains, locus YML124C, strain tub3, hits give low values 0.843 | S. cerevisiae deletion strains, locus YMR078C, strain ctf18, hits give low values 0.838 | S. cerevisiae deletion strains, locus YMR129W, hits give low values 0.908 | S. cerevisiae deletion strains, locus YMR223W, strain ubp8, hits give low values 0.869 | S. cerevisiae deletion strains, locus YMR231W, strain pep5, hits give low values 0.9 | S. cerevisiae deletion strains, locus YNL071W, strain lat1, hits give low values 0.897 | S. cerevisiae deletion strains, locus YNL183C, strain NPR1, hits give low values 0.805 | S. cerevisiae deletion strains, locus YNL298W, strain CLA4, hits give low values 0.844 | S. cerevisiae deletion strains, locus YNL307C, strain MCK1, hits give low values 0.626 | S. cerevisiae deletion strains, locus YNL322C, strain KRE1 (second series), hits give low values 0.898 | S. cerevisiae deletion strains, locus YNL322C, strain KRE1, hits give low values 0.912 | S. cerevisiae deletion strains, locus YNR049C, strain mso1, hits give low values 0.912 | S. cerevisiae deletion strains, locus YNR052C, strain pop2, hits give low values 0.878 | S. cerevisiae deletion strains, locus YOL147C, strain pex11, hits give low values 0.87 | S. cerevisiae deletion strains, locus YOR069W, strain VPS5, hits give low values 0.893 | S. cerevisiae deletion strains, locus YOR144C, strain elg1, hits give low values 0.86 | S. cerevisiae deletion strains, locus YOR184W, strain ser1, hits give low values 0.724 | S. cerevisiae deletion strains, locus YOR265W, strain rbl2, hits give low values 0.908 | S. cerevisiae deletion strains, locus YOR316C, strain cot1, hits give low values 0.874 | S. cerevisiae deletion strains, locus YPL051W, strain arl3, hits give low values 0.906 | S. cerevisiae deletion strains, locus YPL240C, strain hsp82, hits give low values 0.915 | S. cerevisiae deletion strains, locus YPL241C, strain CIN2, hits give low values 0.902 | S. cerevisiae deletion strains, locus YPR119W, strain clb2, hits give low values 0.856 | S. cerevisiae deletion strains, locus YPR163C, strain tif3, hits give low values 0.893 | S. cerevisiae deletion strains, locus YPR167C, strain met16, hits give low values 0.87
